Compounds without any hit were thinned out: in the full panel of roughly 83,000, 20% have a hit.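 Note: values are percent growth. 100 is the growth of untreated cells, values between 100 and 0 indicate rising inhibition; between -100 and 0 indicates cell death.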 Values without a mark were called inactive. Calls of active or inactive are those of the source. How the source made its calls: active means growth percent below 10; inactive means the rest.
System: MDA-MB-468 breast
Test: NCI-60 one-dose screen, 48 h (100 = growth as untreated, 0 = no growth, -100 = all killed)
Conditions: 10 µM unless noted

SMILES	growth
COC(=O)[C@@]1(C)CC[C@]2(C)CC[C@]3(C)C(=CC(=O)[C@@H]4[C@@]5(C)Cc6c(n(CC#CCN7CCN(C)CC7)c7ccccc67)C(C)(C)[C@@H]5CC[C@]43C)[C@@H]2C1	69.1%
COC(=O)[C@H](CCCCNC(=O)OCc1ccccc1)NC(=O)[C@@H](NC(=O)Nc1cc(C(F)(F)F)cc(C(F)(F)F)c1)C(C)C	-12.9% [100 µM] (active)
O=c1cc(-c2ccccc2)[nH]c2c1CCCC2	39.9%
C1=CN2CC(c3ccccc3)=NNC2c2ccccc21 (stereo unspecified)	82.5%
COc1cc(-c2nnc(SCc3ccc(O)c4ncccc34)n2-c2ccccc2)cc(OC)c1OC	-10.1% (active)
O=C(COc1cc(O)c2c(=O)cc(-c3ccccc3)oc2c1)Nc1ccccc1	103%
O=C(/C=C/c1ccco1)c1ccccc1O	60.7%
Cc1ccc2oc3nc(C)c(C(=O)NCc4ccccc4)cc3c(=O)c2c1	96.7%
O=c1c2cc(F)ccc2sc2c(NCCN3CCCC3)nc3ccccc3c12	65.8%
COc1cc(/C=C2/C=C(c3ccc(C(C)(C)C)cc3)N(CCc3ccc(S(N)(=O)=O)cc3)C2=O)cc(OC)c1OC	55.6%
COc1cc(CCc2cc(NC(=O)c3ccc(N4C[C@@H](C)N[C@@H](C)C4)cc3)n[nH]2)cc(OC)c1	71.3%
COc1ccc(-c2nocc2-c2cc(OC)c(OC)c(OC)c2)cc1	-15.5% (active)
CC(=O)O[C@H]1C[C@@H]2C(C)(C)C(=O)CC[C@@]2(C)c2ccc(C(C)C)cc21	105%
CN(C)c1ccc(/C=c2\sc3nc4ccccc4n3c2=O)cc1	78.4%
CCc1cccc2c1S/C(=C/c1ccc(Cl)cc1)C2=O	93.6%
COc1cnc2c(c1)C(=O)c1c-2n(CCCNCCO)c(=O)c2ccncc12	-23.9% (active)
CC(=O)Nc1ccc2nc3ccc(NC(C)=O)cc3[n+](-c3ccccc3)c2c1	104%
Cc1occc1-c1nc2s/c(=C\c3cn(-c4ccccc4)nc3-c3ccccc3)c(=O)n2n1	89.8%
CC(C)=C[C@@H]1c2c(c3ccccc3n(C)c2=O)O[C@H]2c3c(c4ccccc4n(C)c3=O)OC(C)(C)[C@@H]12	61.4%
Fc1ccc2[nH]cc(-c3nc(-c4c[nH]c5ccncc45)cs3)c2c1	-65.6% (active)
COc1cc(/C=C/C(=O)C(=Cc2ccc(F)c(F)c2)C(=O)/C=C/c2ccc(O)c(OC)c2)ccc1O	25.6%

SMILES	growth
COc1cccc(CCC2CCCN(c3cc(C)nc(N)n3)C2)c1 (stereo unspecified)	26.1%
Cc1c2cccnc2c(C)c2c1c1cc(CO)ccc1n2C	-48.7% (active)
Cc1cccc(Cc2cnc(NC(=O)CCc3ccc(C)o3)s2)c1	5% (active)
COc1ccc2c(c1)/C(=C1/S/C(=N/c3nnc(C)s3)NC1=O)C(=O)N2Cc1ccc(Br)cc1	25.8%
Cc1cc(C(C#N)c2ccc(Cl)cc2)c(Cl)cc1NC(=O)c1cc(I)cc(I)c1O (stereo unspecified)	58.9%
SCc1ccc(CS)cc1	111%
CCOC(=O)C(=CCC(C)C)C(=O)OCC	98%
CC(C)c1ccc(/C=N/Nc2nc3ccccc3s2)cc1	110%
CC(=O)OC1/C=C\CC/C=C\C1 (stereo unspecified)	109%
CCOC(=O)C(C)(C#N)C1C=CCCC1 (stereo unspecified)	75.6%
N#CSCc1cc(Cl)c(CSC#N)cc1Cl	66%
O=C1/C(=C/c2ccccc2)CCC/C1=C\c1ccccc1	63.2%
CC/C=C(\C)C(CCC)(CN=O)C(=O)OCC (stereo unspecified)	113%
CN(C)C(=O)c1cc2cnc(Nc3ccc(-c4csc5c(=O)cc(N6CCNCC6)oc45)cc3)nc2n1C1CCCC1	19.6%
N#Cc1c(-c2ccccc2)cc(-c2ccccc2)n(CCC(=O)O)c1=O	26.6%
CC(C(=O)O)(C1CCCCC1)C1(O)CCCCC1 (stereo unspecified)	106%
COc1cc(C2C(C#N)=C(N)Oc3cc(O)ccc32)cc(OC)c1OC (stereo unspecified)	-16% (active)
CC(C)(C)N1CCC1C(N)=O (stereo unspecified)	108%
Cc1ccc(S(=O)(=O)c2nc(-c3ccc(F)cc3)oc2S(C)(=O)=O)cc1	57.7%
O=[N+]([O-])c1ccccc1NC1c2ccccc2Oc2ccccc21	30.6%

— PubChem BioAssay (NCI)
